Among the data in the supplement of paper PMC10105736 are MAPPIT interaction score values, retold here.

Values without a mark were called inactive.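 The calls were made as follows: active = MAPPIT score above the 99th percentile of random reference set scores in the same batch; inactive = at or below it.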

What all share (assay): MAPPIT interaction score (arbitrary units); higher = stronger binary interaction signal, active = hit call of the paper
For one test, the target named is CG9825. The settings on record: MAPPIT configuration: N-C; pair source set: screen_4.
The target in another test is CG9133. The conditions noted are these: MAPPIT configuration: N-N; pair source set: screen_1.
The target of a further test is GstT2. The conditions noted are these: MAPPIT configuration: N-N; pair source set: screen_1.
Another test concerns the target CG9106. The settings on record: MAPPIT configuration: N-N; pair source set: screen_2.
Another test has as its target CG9676. The conditions noted are these: MAPPIT configuration: N-N; pair source set: RRS.
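Also: HEK293T cells with Epo stimulation, STAT-responsive firefly luciferase reporter, fold induction versus unstimulated cells divided by the larger fold induction of two negative controls lacking either bait or prey.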

B1: CG8306 (protein)
chain: MASSPITDFYAGRNVFITGATGFVGVTIVEKLLRDVPNVGTLYLLMRAKKGKSVQERLEELKKNSVFDKFKELQLQSRLSKIVPIEGDVGLEHLGISPKDRQTLIDNVNVVFHSAATLDFFQSLKETTNINLRGTRRVVELCQQIKNLDALVHVSSAYVNAYLTKVEEKLYPAPEDPEKIIQLSETLNDDALKELEPKLLKDHPNTYTFTKHLAEHEVANVASKFPCGIVRPSMITAAWKEPIPGWTISKNGPQGFFMGASKGVLRRLPLDPSIIMDYIPIDVVVNGIITTGYYVNSLQAKNGGRPADLQIFHLTSSTYKPFRFELMTDKINSYLHDYPLNSAVWYPNLRLVKSLWVFRLSAILFHFIPAIILDLVTKIGGGRPILVRLHKNVWNSLNTLEKFIFTEWHFDSKRLLALSKTLNIVDKKKFFIDIGELAWDEYFSNTILGVRQYLSKEPIKNLEKARRKDKILLGLHVALQLSFWYGVFKLIVCLTGISTAKAALVLPVLYYLFGLL
Take B1: the MAPPIT interaction score with CG9825 was -0.0656.

B2: to (protein)
chain: MFAIAFAVVLCLLVSVDAKFPEDPKPCKYGDGECIMKLCNTLFSENSAEGDPGLNLMQLDPLKVDRMVISQGESSSPVGITLTFTDNLLYGIKDQRIVKVKGFGRDLTAKHEVKIVTKTFSLVGPYNIQGKVLILPISGTGQSNMTMVNVRAIVSFSGKPLVKNGETYLDVTDLKITMKPESSHYHFSNLFNGDKALGDNMNVFLNENSEAIYKETAKAIDRSFGKLYLGVVKGVFSKLPYAKFFADES
Regarding B2, in the test with CG9825, the MAPPIT interaction score was 0.062.

B3: Tollo (protein)
chain: MLATTHMLYVLIATCVIPIFGAALSKTVLYQAPDECRWSGGGEHDITLVCHLRTINSELENTNFSVIQPQNTVRLRLECNDALFFQSSLSPDSFRSLVELRDLTIEYCKLGNLTDGSFRGLQELRNLTIRTHNGDWSTMSLEMASNSFVEFRQLERLDLSLNNIWLIPDGMVCPLKSLQHLNASYNKIQDISNFYFSASLSSRKARVCGSTLQSLDLSANKMVSLPTAMLSALGRLTHLNMAKNSMSFLADRAFEGLLSLRVVDLSANRLTSLPPELFAETKQLQEIYLRNNSINVLAPGIFGELAELLVLDLASNELNSQWINAATFVGLKRLMMLDLSANKISRLEAHIFRPLASLQILKLEDNYIDQLPGGIFADLTNLHTLILSRNRISVIEQRTLQGLKNLLVLSLDFNRISRMDQRSLVNCSQLQDLHLNDNKLQAVPEALAHVQLLKTLDVGENMISQIENTSITQLESLYGLRMTENSLTHIRRGVFDRMSSLQILNLSQNKLKSIEAGSLQRNSQLQAIRLDGNQLKSIAGLFTELPNLVWLNISGNRLEKFDYSHIPIGLQWLDVRANRITQLGNYFEIESELSLSTFDASYNLLTEITASSIPNSVEVLYLNDNQISKIQPYTFFKKPNLTRVDLVRNRLTTLEPNALRLSPIAEDREIPEFYIGHNAYECDCNLDWLQKVNRESRTQPQLMDLDQIHCRLAYARGSSHVSLIEAKSDDFLCKYASHCFALCHCCDFQACDCKMECPDRCSCYHDQSWTSNVVDCSRASYEQTLPSHIPMDSTQLYLDGNNFRELQSHAFIGRKRLKVLHLNHSRIEVLHNRTFYGLLELEVLQLQSNQLKALNGNEFQGLDNLQELYLQHNAIATIDTLTFTHLYHLKILRLDHNAITSFAVWNFLPSYLNELRLASNPWTCSCEFIDKLRDYINRHEYVVDKLKMKCDVISGNSTQQMVIYPGSGEPASLPVVQCSQTLPLGLDNNFNYAEQAGGENASNATSTKMILNQPPKLDYIPILVAILTAFIFVMICISLVFIFRQEMRVWCHSRFGVRLFYNAQKDVDKNEREKLFDAFVSYSSKDELFVNEELAPMLEMGEHRYKLCLHQRDFPVGGYLPETIVQAIDSSRRTIMVVSENFIKSEWCRFEFKSAHQSVLRDRRRRLIVIVLGEVPQKELDPDLRLYLKTNTYLQWGDKLFWQKLRFALPDVSSSQRSNVAGQSCHVPINHASYHHHHHVHQQAMPLPHSVHHHQQQFMLPPPPQQPGSFRRQPSLHQQQQQQQQIRGNNNTTQQQQQQQAALLMGGGSVGGPAPQMIPLAGGIQQQSLPLPPNQQPTPASRNLHM
For B3, the MAPPIT interaction score is 1.51 with CG9133 and 2.34 with GstT2.

B4: bol (protein)
chain: MHKIAAAPPPSATPGGGLETPLAAPKYGTLIPNRIFVGGISGDTTEADLTRVFSAYGTVKSTKIIVDRAGVSKGYGFVTFETEQEAQRLQADGECVVLRDRKLNIAPAIKKQPNPLQSIVATNGAVYYTTTPPAPISNIPMDQFAAAVYPPAAGVPAIYPPSAMQYQPFYQYYSVPMNVPTIWPQNYQENHSPLLHSPTSNPHSPHSQSHPQSPCWSIEDLRDTLPRV
Regarding B4, the MAPPIT interaction score with CG9106 is 3.9 (active).

B5: sgg (protein)
chain: MSGRPRTSSFAEGNKQSPSLVLGGVKTCSRDGSKITTVVATPGQGTDRVQEVSYTDTKVIGNGSFGVVFQAKLCDTGELVAIKKVLQDRRFKNRELQIMRKLEHCNIVKLLYFFYSSGEKRDEVFLNLVLEYIPETVYKVARQYAKTKQTIPINFIRLYMYQLFRSLAYIHSLGICHRDIKPQNLLLDPETAVLKLCDFGSAKQLLHGEPNVSYICSRYYRAPELIFGAINYTTKIDVWSAGCVLAELLLGQPIFPGDSGVDQLVEVIKVLGTPTREQIREMNPNYTEFKFPQIKSHPWQKVFRIRTPTEAINLVSLLLEYTPSARITPLKACAHPFFDELRMEGNHTLPNGRDMPPLFNFTEHELSIQPSLVPQLLPKHLQNASGPGGNRPSAGGAASIAASGSTSVSSTGSGASVEGSAQPQSQGTAAAAGSGSGGATAGTGGASAGGPGSGNNSSSGGASGAPSAVAAGGANAAVAGGAGGGGGAGAATAAATATGAIGATNAGGANVTDS
As for B5, the MAPPIT interaction score with CG9676 is 0.279.
